Drawing on ChEMBL document CHEMBL4513216, “Probing the Open Global Health Chemical Diversity Library for Multistage-Active Starting Points for Next-Generation Antimalarials” (ACS Infect Dis, 2020), this text covers INHIBITION for 102 compounds.

Structures are written as SMILES. Among all 68,000 compounds or so, about 2,700 (4%) showed an effect of 50% or more. This excerpt belongs to a sample that is enriched for strong results.

The test concerns Plasmodium berghei. In words: Screen against P. berghei liver stage (PbLuc), transformed with Luciferase, at 2uM. In kind it is functional, HepG2. The settings on record: tested at 2 uM.
On to `c1cnc(N2CCC3(CN(CC4CCOC4)C3)C2)nc1` (configuration not stated), for which the INHIBITION is listed as 24.54%.
`Fc1ccc(-c2n[nH]cc2CNCCn2cccn2)cc1`: the INHIBITION is listed as 11.01%.
As to `CCn1ncc2c1CCCC2NCc1ccc(OC)c(C)c1` (configuration not stated), the INHIBITION is 27.55%.
The value for `O=S(=O)(C1CC1)N1C[C@H]2CCC[C@@]2(COc2ccccn2)C1` was -3.87%; that for `Cc1nccn1CC1CCCN1S(=O)(=O)Cc1ccc(F)cc1` (configuration not stated) was -88.61%.
The value for `CCC(O)CNC(=O)c1cc(COc2ccc(OC)cc2Cl)[nH]n1` (configuration not stated) was 52.98%; that for `Cn1ccc(NCc2cc3cc(F)ccc3o2)n1` was 5.1%; that for `COc1cccc(CNCC2CCN(CC(C)O)CC2)c1OC` (configuration not stated) was 61.96%.
Take `CN1CC2(CCCN(Cc3nnc(-c4cccc(F)c4)o3)C2)OC1=O` (configuration not stated): the INHIBITION amounted to 54.49%.
The value for `Cc1cccc(COC[C@@H]2CC[C@H]3[C@H](CCN3Cc3ccco3)O2)n1` was 2.39%.
`CCc1nc(CN2CCCN(Cc3noc(C4CC4)n3)CC2)cs1`: the INHIBITION is recorded as -17.17%.
The value for `CSC1(CNC(=O)NC(C)Cc2cccc(F)c2)CCOCC1` (configuration not stated) was 16.49%; that for `O=C(Cn1cc(C(=O)O)ccc1=O)Nc1cc(F)ccc1F` was 63.46%.
In the case of `O=S(=O)(c1cccnc1)N1C[C@H]2CC[C@@H](C1)N(Cc1ccccn1)C2` it was -3.6%; in that of `COCCO[C@H]1CCN(C(=O)c2ccsc2)[C@H]1Cc1cnn(C)c1`, -10.92%.
Consider `COc1cccc(C(=O)N2CCC3(CCC(=O)N(C(C)C)C3)CC2)c1C`, for which the INHIBITION stood at 63.37%.
The value for `CCC(=O)NCCc1cc(N2CCN(C(C)=O)CC2)nc(C2CC2)n1` was -28.81%; that for `Cc1nc(CN(C)C)cc(N2CCCC(COc3ccc(F)cc3)C2)n1` (configuration not stated) was 40.47%.
In the case of `COC(=O)C1CN(CC(=O)Nc2cccc(OC)c2)c2ccccc21` (configuration not stated) it was 43.88%; in that of `Cc1ccc(-c2cc(N)c(=O)n(C(C)C(=O)NCC3CCCCC3)n2)s1` (configuration not stated), -1.07%; in that of `CCn1cc(C(=O)NCC(OC)c2cccc(Cl)c2)cn1` (configuration not stated), 55.73%.
Take `CN1Cc2c(C(=O)Nc3cccnc3)ncn2-c2ccccc2S1(=O)=O`: the INHIBITION was 8.85%.
In the case of `CS(=O)(=O)CCS(=O)(=O)Cc1cc(Cl)c2c(c1)OCCCO2` it was 72.05%; in that of `COCCOCC(=O)N1C[C@@H]2CC[C@H]1CN(C1Cc3ccccc3C1)C2`, 61.82%.
Turning to `COCCN1CCC2(CC1)CC(NC(=O)CN(C)C)c1ccccc1O2` (configuration not stated), the INHIBITION was 48.52%.
The value for `CCN(Cc1ccc(C#N)cc1F)C(=O)C(C)(C)C` was 0.53%.
The value for `Cc1ccc2[nH]c(C(=O)NCCCn3ccnn3)c(C)c2c1` was 22.39%; that for `Cc1ccc(CN(CCCn2ccnc2)Cc2cc(F)ccc2F)s1` was 20.71%; that for `CC(C#N)CNS(=O)(=O)c1ccc(Br)c(F)c1` (configuration not stated) was 64.21%.
The value for `COCCN(CCOC)c1ncc(C#N)cc1Cl` was 1.42%; that for `CCCC(=O)N1CCOC2(COCCN(CC(=O)NC)C2)C1` (configuration not stated) was 43.03%; that for `Cc1nn(C)cc1CN1CCC(c2ncc(Cl)cc2S(C)(=O)=O)CC1` was 20.51%.
As to `CC(C)CC(CCO)CNC(=O)N1CC(C)(C)C1(C)C` (configuration not stated), the INHIBITION is -6.69%.
Consider `COc1ccc(CN2CCc3nc(C4CCCCN4C)ncc3C2)cc1` (configuration not stated), for which the INHIBITION is -8.87%.
The value for `O=C(O)CC1COCCN1CCCc1ccccc1` (configuration not stated) was 3.35%.
The value for `COc1cccc(OCC(=O)NS(=O)(=O)c2ccc(C)s2)c1` was 51.21%; that for `CCc1nnc(CN(CC)C(=O)C2CC(=O)N(CC)C2)o1` (configuration not stated) was 6.84%; that for `CC1=Nc2c(c(=O)[nH]n2C(C)C)C(c2ccsc2)S1` (configuration not stated) was 14.2%.
For the compound `c1cnn(Cc2ccc(CN3CCC4(CCNCC4)C3)cc2)c1`, the INHIBITION stood at 56.79%.
In the case of `O=C(NCC(=O)N1CCCC1)c1nn(-c2ccccc2F)cc1O` it was -8.52%.
The value for `CC(C)(C)c1cnc(CN2CCCCC2Cn2cccn2)o1` (configuration not stated) was -23.94%; that for `Cc1nccc(-c2ccccc2)c1C(=O)N1CC[C@](C)(O)C(C)(C)C1` was 48.93%; that for `COc1cccc2c1OCC(C(=O)N(C)CCCc1cnn(C)c1)C2` (configuration not stated) was 27.75%.
The value for `CCN(C(=O)NCc1ccccc1OC(F)F)C(C)c1cccnc1` (configuration not stated) was 38.67%.
In the case of `Cc1noc(C)c1C(=O)NCCN1CCN(S(C)(=O)=O)CC1`, the INHIBITION turned out to be -41.64%.
For the compound `CCc1nnc(C(C)N(C)Cc2c(C)nn(-c3ccccc3)c2C)o1` (configuration not stated), the INHIBITION is recorded as 63.1%.
In the case of `CCc1nc(C)c(-c2nccn2CC2CCCCO2)[nH]1` (configuration not stated) it was 54.75%; in that of `COc1ccc(OC)c(C2CCN(C(=O)C3CCOCC3)C2)c1` (configuration not stated), 48.21%.
In the case of `Cc1nnsc1C(=O)N1C[C@@H]2CC[C@H]1CN(c1cnccn1)C2` it was 28.73%.
The value for `FC(F)(F)c1nc(NC2CCc3ncnn3C2)c2ccccc2n1` (configuration not stated) was -8.8%.
As to `Cc1cc(Cn2cc(C(C)Cc3ccc4c(c3)OCO4)nn2)n[nH]1` (configuration not stated), the INHIBITION is on record as 49.88%.
In the case of `CCOC(=O)CNC(=O)N1CCOC(CCc2ccccc2)C1` (configuration not stated) it was -18.39%; in that of `CC(C)(C)c1noc(CCCC(=O)NCC2CCS(=O)(=O)C2)n1` (configuration not stated), -12.82%.
For `COc1ccc(F)cc1CN1CCN(Cc2nccn2C)C(C)C1` (configuration not stated), the INHIBITION turned out to be -49.85%.
For the compound `O=C(CCNc1ncccn1)NCc1csc(Br)c1`, the INHIBITION is on record as 33.47%.
The value for `CSCCC(=O)N1CCC(CCC(=O)NCC2CCCO2)CC1` (configuration not stated) was 20.71%; that for `Cc1ccc(NC2CCN(C(=O)CN(C)C3CC3)CC2)nn1` was 21.31%.
In the case of `COCC(=O)N1CCCC1c1cc(Nc2nnc(C)s2)nc(C)n1` (configuration not stated) it was 10.43%.
In the case of `CO[C@@H]1CCN(Cc2nccs2)C[C@@H]1Cc1cccc(C)c1` it was 10.17%.
Turning to `CC(C)CNC(=O)c1c(-n2cnnn2)sc2c1CCCC2`, the INHIBITION is listed as 15.93%.
In the case of `Cc1ccc(NC2CCN(C(=O)c3nccc4ccccc34)CC2)nn1` it was -27.5%; in that of `COCCN1CCO[C@@H]2CN(C(=O)Cc3ccc(F)cc3)CC[C@@H]2C1`, 3.72%.
As to `c1cncc(COCc2nnc3n2CCN(Cc2ccco2)C3)c1`, the INHIBITION is -8.22%.
The value for `COc1ccc2c(ccn2CCC(=O)/N=c2\[nH]nc(C3CCCO3)s2)c1` (configuration not stated) was 1.57%.
In the case of `Cc1nn(-c2ccccc2)c(C)c1CC(=O)NC1CC(=O)N(C)C1` (configuration not stated) it was 59.03%.
The value for `O=C(COCc1nc(-c2ccncc2)no1)N1CCCCC1` was 27.89%.
As to `CC(C)N(C)CCC(=O)N1CCCC(c2ccc(C(=O)O)cc2)C1` (configuration not stated), the INHIBITION worked out at -1.98%.
In the case of `CNC(=O)c1cccc(NC(=O)NC(C)CCc2cccn2C)c1C` (configuration not stated) it was -54.27%.
The value for `CN1CC2(CCN(Cc3ncc[nH]3)CC2)CC1=O` was 73.62%.
The value for `COc1c(F)ccc(C(=O)N2CC[C@H](CO)[C@@H](O)C2)c1F` was -15.37%; that for `Cc1cc(NC(=O)CN2CCN(c3nccs3)C(C)C2)no1` (configuration not stated) was -2.82%.
Regarding `COc1cccc2c1OCC(CNC(=O)Cc1csc(C(C)=O)c1)C2` (configuration not stated), the INHIBITION was determined as 19.13%.
In the case of `CCn1c(CN2CCCC2)nnc1C1CCN(Cc2cccnc2)CC1` it was -35.07%; in that of `Cc1ccc(S(=O)(=O)N2CCOCC2C(N)=O)c(F)c1` (configuration not stated), 14.17%; in that of `CCCC(NC(=O)c1cc(C2CC2)[nH]n1)c1nnc2ccccn12` (configuration not stated), 19.42%.
In the case of `CN1CCCC(c2cccc(-c3cccc(F)c3)n2)C1` (configuration not stated) it was 13.88%.
In the case of `CCc1noc(C(C)Sc2nnc(C3CC3)n2CC(N)=O)n1` (configuration not stated) it was 35.26%; in that of `O=C(NCc1ccco1)[C@@H]1CC[C@@H]2[C@@H](CCN2CC2CC2)O1`, 22.89%.
For the compound `CCc1ccccc1C(=O)NS(=O)(=O)CCCC#N`, the INHIBITION is recorded as -32.8%.
For `CN(C)Cc1cn(-c2ccccc2C(=O)NCCC2CCCN2C)cn1` (configuration not stated), the INHIBITION is reported as 16.43%.
`CC(CO)NC(=O)Nc1ccc(COC2CCCC2)cc1` (configuration not stated): the INHIBITION came out at 31.97%.
On to `CSCC(=O)Nc1cccc(Oc2ccccn2)c1`, for which the INHIBITION stood at -7.6%.
The value for `CCn1ccc(CNC(=O)c2cc(OC)cc(OC)c2)n1` was 65.06%; that for `Cc1cccc(CN2C(=O)CCC23CCN(Cc2cccn2C)CC3)n1` was 17.39%; that for `CCOc1cc(CN[C@@H]2COC[C@H]2Cc2cc(C)no2)ccc1O` was 33.64%.
For `CC(C)NC(=O)[C@@H]1C[C@H](N)CN1C(=O)c1cc2c([nH]c1=O)CCCC2`, the INHIBITION was found to be -34.26%.
Regarding `CCCN1CCCN(C(=O)c2ccc(Oc3cccnc3)cc2)CC1`, the INHIBITION worked out at 35.37%.
Regarding `CS(=O)(=O)CCNC1CCCN(Cc2noc(C3CC3)n2)C1` (configuration not stated), the INHIBITION is reported as 33.52%.
The value for `CC(C)CN1CC2(CCN(C(=O)c3nc4ncccn4n3)CC2)CC1=O` was -47.52%; that for `NC(=O)c1ccccc1-n1cc(-c2cccc(C(=O)O)c2)cn1` was 0.51%; that for `Cn1ncc2c1C(COCC1CC1)CN(S(C)(=O)=O)C2` (configuration not stated) was 51.72%.
The value for `COCCc1noc(CN2CCOC(Cn3nc(C)cc3C)C2)n1` (configuration not stated) was -85.26%; that for `Cc1occc1C(=O)N1CCC2(CCN(Cc3ccccn3)C2=O)C1` (configuration not stated) was 49.25%; that for `CCc1nnc(CNC(=O)CCN2CCN(c3cccc(C)c3)CC2)s1` was -27.19%.
The value for `CNC(=O)Cc1ccc(NC(=O)NCC(C)c2ncc(C)s2)cc1` (configuration not stated) was 50.59%; that for `Cc1cc(C)nc(NC(C)Cc2cnccn2)n1` (configuration not stated) was 4.42%; that for `CC(C)c1ccc(CN2CCC3(CCCN(c4nncs4)C3)C2)cc1` (configuration not stated) was 5.52%.
As to `CCNC(=O)NC1CN(Cc2ccncc2Cl)C[C@@H]1OC` (some centres not stated), the INHIBITION came to -0.98%.
As to `Clc1cnc(NCc2ccccc2N2CCOCC2)nc1`, the INHIBITION turned out to be -2.35%.
In the case of `Cc1noc(C)c1CCC(=O)N1CCn2cccc2C1C` (configuration not stated) it was -39.01%; in that of `CCOc1ncccc1NC(=O)Nc1c(C)nn(C(C)C)c1C`, -10.87%.
Regarding `O=C(c1ccc(-n2cnnc2)cc1Cl)N1CCCC2(CCNC2)C1` (configuration not stated), the INHIBITION amounted to 57.75%.
